Assay outcomes from PubChem BioAssay.
Rows were chosen to be rich in hits. Some 3.6% of all compounds tested hit in one or more screens of this group.
ERb coact inh: inhibitors of ERβ-SRC1 coactivator interaction, primary screen, biochemical, TR-FRET, ERβ LBD, SRC-1 peptide; 1.3% of 86,000 active; AID 633, 2007; inhibition, % at 25.6 µM; TR-FRET ER-beta LBD / SRC1-Cy5 peptide binding; receptor agonist-loaded with 1 µM estradiol; Estrogen receptor beta (Homo sapiens), Q92731;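 active = compounds whose percent inhibition of the receptor-coactivator binding signal exceeds about 50% in the single-dose screen, limit read from the data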;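 note: 0% = receptor plus peptide wells without compound and 100% = peptide-only wells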
Target sequence (Q92731 whole entry, looked up, the tested form may be a part): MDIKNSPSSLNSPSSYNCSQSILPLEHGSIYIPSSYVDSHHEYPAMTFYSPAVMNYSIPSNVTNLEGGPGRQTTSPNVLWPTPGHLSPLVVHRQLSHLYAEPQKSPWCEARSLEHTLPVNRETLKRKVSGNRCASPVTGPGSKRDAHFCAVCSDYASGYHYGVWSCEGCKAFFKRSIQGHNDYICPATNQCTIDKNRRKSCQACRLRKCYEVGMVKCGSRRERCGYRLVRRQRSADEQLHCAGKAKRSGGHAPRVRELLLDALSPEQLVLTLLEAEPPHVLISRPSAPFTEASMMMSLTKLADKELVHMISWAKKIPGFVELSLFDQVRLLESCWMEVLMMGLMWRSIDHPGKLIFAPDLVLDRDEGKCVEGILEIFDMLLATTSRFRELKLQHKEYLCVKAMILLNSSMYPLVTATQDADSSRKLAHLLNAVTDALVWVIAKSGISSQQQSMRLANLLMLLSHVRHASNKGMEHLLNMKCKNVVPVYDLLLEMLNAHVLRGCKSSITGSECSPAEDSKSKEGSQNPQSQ
ERa coact pot: enhancers of ERα–SRC-1 coactivator binding, primary screen, biochemical, TR-FRET, ERα LBD, low estradiol. 1.3% of 86,000 active. coactivator binding (% of control), % at 25.6 µM. TR-FRET ERalpha-LBD/SRC-Cy5 coactivator binding, 2 h; 100 = basal binding, no effect. Estrogen receptor (Homo sapiens), P03372. AID 639, 2007; in the data active = activity above about 200%;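 note: binding measured in presence of low estradiol as agonist stimulus; 0% = peptide alone without receptor and 100% = receptor with peptide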
Calb biofilm kill: clotrimazole potentiators killing Candida biofilms, primary screen, with clotrimazole, Alamar Blue; inhibition, % at 6 µM; C. albicans biofilm + clotrimazole; 0.14% of 85,000 active;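 active = inhibition above 20%; inactive = inhibition below 20%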;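 note: preformed 24 hr biofilms exposed to compound for 48 hr; 0% = biofilm without compound and 100% = blank killed by clotrimazole plus chlorhexidine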
Smad3 inh: Smad3/FoxH1 peptide binding inhibitors, primary screen, biochemical, TR-FRET; TR-FRET Smad3/Dy647-FoxH1 peptide binding, europium anti-His; Mothers against decapentaplegic homolog 3 (Homo sapiens), P84022; AID 630, 2007; inhibition, % at 25 µM; 0.29% of 88,000 active;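 active = compounds that reduce the energy-transfer binding signal between the protein and its labelled peptide by more than half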;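 note: 0% = Smad3 plus labelled peptide maximal FRET and 100% = peptide-only background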
ERa SRC1 inh: ERα–SRC-1 coactivator interaction inhibitors, primary screen, biochemical, TR-FRET, ERα LBD, estradiol-bound. Estrogen receptor (Homo sapiens), P03372. TR-FRET ER-alpha LBD / SRC-1 peptide. inhibition, % at 25.6 µM. 1.7% of 86,000 active; in the data active = inhibition above about 50%;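 note: 0% = receptor plus peptide control and 100% = peptide only without receptor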
An asterisk follows results filed as active; nt = no result shown; [ ] = remark or other dose.

SMILES	ERb coact inh	ERa coact pot	Calb biofilm kill	Smad3 inh	ERa SRC1 inh
O=C(N1CCOCC1)N1CCN(Cc2ccccc2)CC1	-6	545*[fluorescence artefact?]	0	-2	-5
Cc1nc(/C=[N+](\[O-])C(C)(C)/C=N/O)n(O)c1C	56*[fluorescence artefact?]	114	6	0	-5
COc1cc2c3nnc(-c4ccc(F)cc4)c-3cn(Cc3cccc(C)c3)c2cc1OC	29	366*[fluorescence artefact?]	12	1	18
CCOC(=O)CSc1cccc2cccnc12	-5	237*[fluorescence artefact?]	-8	-7	-10
Cc1ccc(-c2noc(CCC(=O)N(C)c3ccccc3C)n2)cc1	23	91	-1	1	6
CCn1c(SCC(=O)Nc2ccc3c(c2)c2ccccc2n3CC)nnc1-c1ccco1	49	83	2	11	63*
Cc1c(NC(=O)CSc2nnc(-c3cccc(Cl)c3)o2)c(=O)n(-c2ccccc2)n1C	2	108	3	-3	-8
O=C(Cc1cccc2ccccc12)N/N=C/c1ccc(OC(=O)/C=C/c2ccco2)cc1	48	88	7	7	65*[fluorescence artefact?]
Cn1c(SCC(=O)NCc2ccco2)nnc1-c1ccccc1	0	86	7	7	-15
Cn1c(SCC(=O)NC(=O)NCc2ccco2)nnc1-c1ccccc1	52*[fluorescence artefact?]	142	-1	-11	59*[fluorescence artefact?]
Cc1cc(C#N)c(C)n1-c1cc(S(=O)(=O)N2CCOCC2)ccc1N1CCCC1	-6	77	7	0	6
CCOc1ccccc1NC(=O)C1CCCN(S(=O)(=O)c2cccc3cccnc23)C1 (centres undefined)	21	99	0	-9	3
CCCc1n[nH]c2c1C(=O)C(C(=O)OC)C(C)(C)C2 (centres undefined)	-8	111	-7	1	-21
O=C(Cc1cccs1)Nc1ccc(C(=O)O)cc1	4	117	nt	-5	1
CCOC(=O)CSc1nc2c(cnn2-c2ccc(C)cc2)c(=O)[nH]1	-1	120	-1	-3	1
CCCCNC(=O)c1cn(C)c2ccc(S(=O)(=O)N3CCOCC3)cc2c1=O	1	105	0	6	4
O=C(CSc1ccc2ccccc2n1)N1CCC(c2noc3ccc(F)cc23)CC1	19	128	-3	-1	19
COc1ccc(C2N(c3cc(Cl)ccc3OC)C(=O)C3CCCN32)cc1OC (centres undefined)	-4	122	-13	3	-10
CC(=O)c1c(C)nc(-c2ccc3c(c2)OCO3)n1O	1	667*[fluorescence artefact?]	3	10	-5
Cc1cccc(Cn2cnc3ccccc32)c1	10	92	0	-17	20
O=C(CN(C1CCCCC1)S(=O)(=O)c1ccc(Cl)cc1)NCc1ccncc1	-1	108	8	9	-4
Cc1ccc(Nc2nc(N)nc(CSc3nnc(-c4ccncc4)o3)n2)cc1	20	113	-4	-7	39
CCOc1ccccc1C1C(C#N)=C(N)Nc2onc(-c3ccccc3)c21 (centres undefined)	1	378*	4	-2	-4
O=c1oc2ccccc2n1Cc1ccccc1Cl	33	67	21*	-18	18
CCOC(=O)c1c(C)[nH]c(C)c1C(=O)CSc1nnc(-c2ccc(OC(F)F)cc2)o1	24	276*	4	2	46
SMILES	ERb coact inh	ERa coact pot	Calb biofilm kill	Smad3 inh	ERa SRC1 inh
Cn1nc(CC(=O)N2CCN(c3ccccc3)CC2)c2ccccc2c1=O	-13	119	3	1	-4
CCOc1ccc(C2/C(=C(/O)c3ccc(Cl)cc3)C(=O)C(=O)N2CCCN(C)C)cc1OC (centres undefined)	0	122	11	4	-2
Cc1oc2cc(O)cc(C)c2c(=O)c1-c1cnn(-c2ccccc2)c1	-10	236*[fluorescence artefact?]	10	10	14
CSc1nc2nccc(-c3ccc(-c4ccccc4)cc3)n2n1	13	220*	2	14	40
Cc1csc(=N)n1CC(=O)N1CCc2ccccc21	11	110	5	11	-5
COc1ccc(CNC(=O)c2noc3c2CCCCC3)cc1	-8	100	5	-2	-7
CC(=O)NC(C)C(=O)OCC(=O)Nc1ccc(Br)cc1 (centres undefined)	36	109	3	-11	78*
COc1cc(/C=N/NC(=O)/C(=C\c2ccc([N+](=O)[O-])cc2)NC(=O)c2ccccc2)cc(OC)c1O	10	51	0	12	53*[fluorescence artefact?]
Cc1csc(C(C#N)C(=O)c2ccncc2)n1 (centres undefined)	63*	65	5	8	32
CCCCOC(=O)CSc1nc(N)c(C#N)c(-c2ccc(OC)cc2)c1C#N	41	240*[fluorescence artefact?]	4	3	61*[fluorescence artefact?]
Cc1ccc(S(=O)(=O)NCCn2c(C)cc3ccccc32)cc1	-7	376*	11	10	-14
CCc1ccccc1NC(=O)N1CCC(NC(=O)C(Cc2ccc(OC)c(OC)c2)NC(C)=O)CC1 (centres undefined)	0	101	3	-11	10
COCCCn1c(SCC(=O)Nc2ccc(NC(=O)c3ccco3)c(OC)c2)nc2ccccc2c1=O	46	213*[fluorescence artefact?]	1	-1	44
Cc1cc(SCC(=O)NC(=O)NCc2ccco2)nc2ccccc12	5	127	10	8	9
COc1ccc(C2CC(c3c(-c4ccccc4)c4cc(Cl)ccc4[nH]c3=O)=NN2S(C)(=O)=O)cc1OC (centres undefined)	43	131	7	-26	69*
C[C@H]1[C@H](C)OC(=O)C[C@H](O)C[C@H](O)C[C@H](O)CC[C@H](O)[C@H](O)CC(=O)C[C@H](O)[C@H](C(=O)O)[C@H](O)C[C@H](O[C@H]2O[C@@H](C)[C@H](O)[C@@H](N)[C@@H]2O)C=CC=CC=CC=CCCC=CC=C[C@@](C)(O)[C@H]1O	nt	nt	nt	4	nt
CC(=O)O[C@H]1CC[C@@]2(C)[C@@H](CC[C@H]3[C@H]2CC(=O)[C@]2(C)[C@@H]3C[C@H]3CC(C)=CC(=O)[C@@H]32)C1	nt	nt	nt	15	nt
Cc1c(C(=O)Nc2ccc(-n3cnnn3)cc2)oc2ccccc12	65*[fluorescence artefact?]	199	11	-9	76*[fluorescence artefact?]
CCCn1c(N)c(C(=O)CSc2nnnn2-c2ccc(O)cc2)c(=O)n(C)c1=O	10	103	83*	3	4
COc1ccc(NC(=O)N2CCc3ccccc32)cc1	4	105	2	-3	-7
CCOC(=O)CSc1nc(N)c(C#N)c(-c2ccc(OC)cc2)c1C#N	35	258*[fluorescence artefact?]	nt	11	14
Cc1cc(C)c2c(=O)[nH]c(SCC(=O)N(C)C)nc2n1	-2	104	9	3	6
COc1cc(C2Nc3cccc4cccc(c34)N2)cc(OC)c1O	82*[fluorescence artefact?]	46	6	3	54*[fluorescence artefact?]
CCCCOC(=O)CSc1nc(N)c(C#N)c(-c2ccc(OCC)cc2)c1C#N	76*[fluorescence artefact?]	215*[fluorescence artefact?]	9	78*[fluorescence artefact?]	51*[fluorescence artefact?]
